Experimental data from ChEMBL document CHEMBL4513141, “CO-ADD screening of NIH (USA) - Clinical Collection” (2021).
Results with a measured potency or affinity are listed apart. Square brackets hold non-standard residues; d marks the D form. Peptide text beside a SMILES is read from it. pGlu = O=C1CC[C@@H](C(=O)O)N1; Thz = O=C(O)[C@@H]1CSCN1

Legend:
Staphylococcus aureus = settings: Concentration 20 uM; ASSAY_TEST Inhibition of Bacterial Growth; detection method Absorption (OD600); MEDIA CAMHB; plate type 384well; NBS; CORNING #3640; time 18 hr
Escherichia coli = settings: Concentration 20 uM; ASSAY_TEST Inhibition of Bacterial Growth; detection method Absorption (OD600); MEDIA CAMHB; plate type 384well; NBS; CORNING #3640; time 18 hr

Row | Compound | Inhibition (Staphylococcus aureus) [%] | Inhibition (Escherichia coli) [%]
1 | CC(C)(C)NC(=O)[C@@H]1CN(Cc2cccnc2)CCN1C[C@@H](O)C[C@@H](Cc1ccccc1)C(=O)N[C@H]1c2ccccc2C[C@H]1O.O=S(=O)(O)O [INDINAVIR SULFATE] | 6.61 | 5.22
2 | Cc1ccc(C)c(OCCCC(C)(C)C(=O)O)c1 [GEMFIBROZIL] | 11.1 | 2.56
3 | CN1CCCCC1CCN1c2ccccc2Sc2ccc([S+](C)[O-])cc21.O=S(=O)(O)c1ccccc1 (configuration not stated) [MESORIDAZINE BESYLATE] | -15.92 | 4.24
4 | CN1CCc2cc(Cl)c(O)cc2[C@@H](c2ccccc2)C1.Cl | 10.41 | 0.35
5 | Nc1nc(=O)c2nc(CNc3ccc(C(=O)N[C@@H](CCC(=O)O)C(=O)O)cc3)cnc2[nH]1 [FOLIC ACID] | 10.57 | -0.13
6 | CCOC(=O)C1(CCCCCCOc2ccc(Cl)cc2)CO1 (stereo not drawn) [rac-ETOMOXIR] | 3.7 | -5.87
7 | Cl.O.c1cnc(N2CCN(Cc3ccc4c(c3)OCO4)CC2)nc1 | 13.21 | -1.86
8 | Nc1nc2c(ncn2COCCO)c(=O)[nH]1 [ACYCLOVIR] | -22.02 | 4.79
9 | O=[N+]([O-])c1cccc2cn[nH]c12 [7-NITROINDAZOLE] | 16.98 | 6.38
10 | COc1ccccc1N1CCN(CC(O)COc2cccc3ccccc23)CC1 (configuration not stated) [NAFTOPIDIL] | 4.28 | 7.29
11 | C[C@]12C=CC(=O)C=C1CC[C@@H]1[C@@H]2[C@@H](O)C[C@@]2(C)[C@H]1CC[C@]2(O)C(=O)CO [PREDNISOLONE] | 7.56 | 7.41
12 | CC1=C(/C=C/C(C)=C/C=C/C(C)=C\C(=O)O)C(C)(C)CCC1 [ISOTRETINOIN] | 5.02 | -1.2
13 | COc1cc(OC)c(C(=O)CCCN2CCCC2)c(OC)c1.Cl | 14.97 | 2.85
14 | CCC1(c2ccccc2)C(=O)NCNC1=O [PRIMIDONE] | 13.4 | 3.86
15 | CCC(=C(c1ccccc1)c1ccc(OCCN(C)C)cc1)c1ccccc1 | 2.87 | 6.04
16 | C[C@]12CC[C@@H]3c4ccc(OS(=O)(=O)[O-])cc4CC[C@H]3[C@@H]1CCC2=O.[Na+] [ESTRONE SODIUM SULFATE] | 8.52 | 6.3
17 | CC1(C)S[C@@H]2[C@H](/N=C/N3CCCCCC3)C(=O)N2[C@H]1C(=O)O [AMDINOCILLIN] | 10.96 | 1.83
18 | CCCC(=O)Nc1ccc(OCC(O)CNC(C)C)c(C(C)=O)c1.Cl (configuration not stated) [ACEBUTOLOL HYDROCHLORIDE] | 10.2 | 2.85
19 | O=C(O)c1cc(-c2ccc(F)cc2F)ccc1O [DIFLUNISAL] | -11.25 | 6.27
20 | CC(COc1ccccc1)NC(C)C(O)c1ccc(O)cc1.Cl (configuration not stated) [ISOXSUPRINE HYDROCHLORIDE] | 10.12 | -2.1
21 | CC(=O)O[C@]1(C(C)=O)CC[C@H]2[C@@H]3C[C@H](C)C4=CC(=O)CC[C@]4(C)[C@H]3CC[C@@]21C [MEDROXYPROGESTERONE ACETATE] | 10.39 | 2

Row | Compound | Inhibition (Staphylococcus aureus) [%] | Inhibition (Escherichia coli) [%]
22 | CS(=O)(=O)OCCCCOS(C)(=O)=O [BUSULFAN] | 14.7 | 10.16
23 | CC[C@H](C)C(=O)O[C@H]1C[C@@H](C)C=C2C=C[C@H](C)[C@H](CC[C@@H]3C[C@@H](O)CC(=O)O3)[C@H]21 [LOVASTATIN] | 9.76 | 0.96
24 | COc1cc2nc(N3CCN(C(=O)C4CCCO4)CC3)nc(N)c2cc1OC (configuration not stated) [TERAZOSIN] | 8.19 | -0.53
25 | OCc1cccnc1 [NICOTINYL ALCOHOL] | 10.46 | 0.45
26 | CC(=O)OCC(CCn1cnc2cnc(N)nc21)COC(C)=O [FAMCICLOVIR] | 12.23 | 6.38
27 | Cl.c1ccc(CC2=NCCN2)cc1 [TOLAZOLINE HYDROCHLORIDE] | 7.13 | 4.19
28 | Cc1cn([C@H]2C=C[C@@H](CO)O2)c(=O)[nH]c1=O [STAVUDINE] | 17.22 | 4.38
29 | Cl.Clc1cccc(Cl)c1NC1=NCCN1 [CLONIDINE HYDROCHLORIDE] | 11.8 | 4.68
30 | CCCCC(=O)O[C@H]1CC[C@H]2[C@@H]3CCc4cc(O)ccc4[C@H]3CC[C@]12C [ESTRADIOL VALERATE] | 3.82 | 3.72
31 | CC(=O)OCC(=O)[C@@]12OC(C)(C)O[C@@H]1C[C@H]1[C@@H]3C[C@H](F)C4=CC(=O)C=C[C@]4(C)[C@@]3(F)[C@@H](O)C[C@@]12C [FLUOCINONIDE] | 10.01 | -2.15
32 | O=C(O)CCc1nc(-c2ccccc2)c(-c2ccccc2)o1 [OXAPROZIN] | 10.43 | 2.77
33 | Nc1nc2c(ncn2COC(CO)CO)c(=O)[nH]1 [GANCICLOVIR] | 7.88 | 0.63
34 | CC(=O)Nc1ccc(CC(=O)O)cc1 [ACTARIT] | -0.71 | 3.54
35 | O=C1CC[C@@H](C(=O)N2CSC[C@H]2C(=O)O)N1 [PIDOTIMOD] ([pGlu]-[Thz]-OH) | 9.9 | 2.88
36 | CNCCCN1c2ccccc2CCc2ccccc21.Cl [DESIPRAMINE HYDROCHLORIDE] | 7.54 | -0.24
37 | Cc1cnc(NC(=O)C2=C(O)c3ccccc3S(=O)(=O)N2C)s1 [MELOXICAM] | -0.24 | 7.37
38 | Cl.c1ccc2c(c1)CCCC2C1=NCCN1 (configuration not stated) [TETRAHYDROZOLINE HYDROCHLORIDE] | 17.23 | 7.52
39 | CCCN[C@H]1CCc2nc(N)sc2C1 [PRAMIPEXOLE] | -18.52 | 2.75
40 | CC(=O)C1(O)CCC2C3CC(C)C4=CC(=O)C=CC4(C)C3(F)C(O)CC21C (configuration not stated) | 5.95 | 2.15
41 | O=C(O)COCCN1CCN(C(c2ccccc2)c2ccc(Cl)cc2)CC1 (configuration not stated) [CETIRIZINE] | 14.64 | -0.91
42 | Cn1cnc([N+](=O)[O-])c1Sc1ncnc2[nH]cnc12 [AZATHIOPRINE] | 18.19 | 3.51

Row | Compound | Inhibition (Staphylococcus aureus) [%] | Inhibition (Escherichia coli) [%]
43 | Cl.O.O=C(c1ccc(F)cc1)C1CCN(CCn2c(=S)[nH]c3ccccc3c2=O)CC1 | 2.33 | 1.4
44 | CN1C(C(=O)Nc2ccccn2)=C(O)c2ccccc2S1(=O)=O.O | 15.17 | -5.74
45 | CC(=O)Nc1nnc(S(N)(=O)=O)s1 [ACETAZOLAMIDE] | 15.7 | -1.89
46 | CC(=O)OCC(=O)[C@@]1(O)CC[C@H]2[C@@H]3CCC4=CC(=O)C=C[C@]4(C)[C@H]3[C@@H](O)C[C@@]21C [PREDNISOLONE ACETATE] | 11.59 | 1.81
47 | CC(N)(Cc1ccc(O)c(O)c1)C(=O)O (stereo not drawn) [METHYLDOPA (RACEMIC)] | -29.5 | 7.2
48 | O=C(O)CCNC(=O)c1ccc(N=Nc2ccc(O)c(C(=O)O)c2)cc1 | 1.56 | -1.37
49 | CC(C[N+](C)(C)C)OC(N)=O.[Cl-] (configuration not stated) [BETHANECHOL CHLORIDE] | 5.38 | -1.38
50 | CC(O)CO.N[C@@H](C(=O)N[C@@H]1C(=O)N2C(C(=O)O)=C(CSc3c[nH]nn3)CS[C@H]12)c1ccc(O)cc1 | 31.82 | 5.65
51 | CCc1cc(C(N)=S)ccn1 [ETHIONAMIDE] | 13.26 | 2.06
52 | CC(C)(C)NC(=O)[C@@H]1C[C@@H]2CCCC[C@@H]2CN1C[C@@H](O)[C@H](Cc1ccccc1)NC(=O)[C@H](CC(N)=O)NC(=O)c1ccc2ccccc2n1.CS(=O)(=O)O [SAQUINAVIR MESYLATE] | -19.12 | 7.7
53 | CCN(CC)CCOc1ccc(C(=C(Cl)c2ccccc2)c2ccccc2)cc1.O=C(O)CC(O)(CC(=O)O)C(=O)O [CLOMIPHENE CITRATE] | 43.2 | 2.4
54 | COc1ccc2[nH]c([S+]([O-])Cc3ncc(C)c(OC)c3C)nc2c1 (configuration not stated) [OMEPRAZOLE] | 3.38 | -0.65
55 | Nc1ccc(O)c(C(=O)O)c1 [MESALAMINE] | -19.58 | 3.21
56 | COc1ccc(C(=O)NCc2ccc(OCCN(C)C)cc2)cc1OC.Cl | -18.22 | 2.89
57 | CN1CCN(CCCN2c3ccccc3Sc3ccc(Cl)cc32)CC1.O=C(O)/C=C\C(=O)O.O=C(O)/C=C\C(=O)O [PROCHLORPERAZINE MALEATE] | 13.38 | 1.77
58 | Cc1nc2ccccn2c(=O)c1CCN1CCC(C(=O)c2ccc(F)cc2)CC1 [PIRENPERONE] | 1.36 | 7.4
59 | COc1cc(C)nc(-n2nc(C)cc2OC)n1 [EPIRIZOLE] | 7.75 | -0.13
60 | CCC(=O)OCC(=O)[C@@]1(OC(=O)CC)[C@@H](C)C[C@H]2[C@@H]3CCC4=CC(=O)C=C[C@]4(C)[C@@]3(Cl)[C@@H](O)C[C@@]21C [BECLOMETHASONE DIPROPIONATE] | 4.92 | -8.75
61 | NCC(=O)CCC(=O)O [AMINOLEVULINIC ACID] | 8.53 | 5.31
